Data reported in ChEMBL document CHEMBL2218924, “A broad activity screen in support of a chemogenomic map for kinase signalling research and drug discovery” (Biochem J, 2013).

Columns and labels:
[1] = target: Protein kinase C eta type (Homo sapiens) (UniProt P24723); settings: at 1 µM
[2] = target: Protein kinase C eta type (Homo sapiens) (UniProt P24723); settings: at 10 µM
[3] = target: Protein kinase C theta type (Homo sapiens) (UniProt Q04759); settings: at 1 µM
[4] = target: Protein kinase C theta type (Homo sapiens) (UniProt Q04759); settings: at 10 µM
[5] = target: T1, Protein kinase C iota type (Homo sapiens) (UniProt P41743); settings: at 1 µM
T1 sequence (whole entry): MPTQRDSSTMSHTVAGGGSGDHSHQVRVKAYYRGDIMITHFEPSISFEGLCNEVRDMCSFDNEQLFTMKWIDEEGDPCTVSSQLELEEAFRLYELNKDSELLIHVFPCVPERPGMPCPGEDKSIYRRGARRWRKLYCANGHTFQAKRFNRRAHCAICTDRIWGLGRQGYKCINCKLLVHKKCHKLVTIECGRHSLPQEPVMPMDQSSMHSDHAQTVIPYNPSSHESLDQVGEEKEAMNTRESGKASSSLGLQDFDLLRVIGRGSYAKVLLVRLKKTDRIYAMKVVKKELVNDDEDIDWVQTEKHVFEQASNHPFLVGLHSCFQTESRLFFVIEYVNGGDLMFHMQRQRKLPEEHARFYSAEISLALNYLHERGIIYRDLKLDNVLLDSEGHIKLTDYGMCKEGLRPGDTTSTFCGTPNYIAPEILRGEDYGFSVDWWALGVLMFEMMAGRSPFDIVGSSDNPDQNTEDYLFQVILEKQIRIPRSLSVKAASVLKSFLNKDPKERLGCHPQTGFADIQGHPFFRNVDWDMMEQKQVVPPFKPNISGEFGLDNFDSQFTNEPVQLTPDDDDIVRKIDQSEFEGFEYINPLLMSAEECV

[6] = target: T1, Protein kinase C iota type (Homo sapiens); settings: at 10 µM
[7] = target: T2, Serine/threonine-protein kinase D1 (Homo sapiens) (UniProt Q15139); settings: at 1 µM
T2 sequence (whole entry): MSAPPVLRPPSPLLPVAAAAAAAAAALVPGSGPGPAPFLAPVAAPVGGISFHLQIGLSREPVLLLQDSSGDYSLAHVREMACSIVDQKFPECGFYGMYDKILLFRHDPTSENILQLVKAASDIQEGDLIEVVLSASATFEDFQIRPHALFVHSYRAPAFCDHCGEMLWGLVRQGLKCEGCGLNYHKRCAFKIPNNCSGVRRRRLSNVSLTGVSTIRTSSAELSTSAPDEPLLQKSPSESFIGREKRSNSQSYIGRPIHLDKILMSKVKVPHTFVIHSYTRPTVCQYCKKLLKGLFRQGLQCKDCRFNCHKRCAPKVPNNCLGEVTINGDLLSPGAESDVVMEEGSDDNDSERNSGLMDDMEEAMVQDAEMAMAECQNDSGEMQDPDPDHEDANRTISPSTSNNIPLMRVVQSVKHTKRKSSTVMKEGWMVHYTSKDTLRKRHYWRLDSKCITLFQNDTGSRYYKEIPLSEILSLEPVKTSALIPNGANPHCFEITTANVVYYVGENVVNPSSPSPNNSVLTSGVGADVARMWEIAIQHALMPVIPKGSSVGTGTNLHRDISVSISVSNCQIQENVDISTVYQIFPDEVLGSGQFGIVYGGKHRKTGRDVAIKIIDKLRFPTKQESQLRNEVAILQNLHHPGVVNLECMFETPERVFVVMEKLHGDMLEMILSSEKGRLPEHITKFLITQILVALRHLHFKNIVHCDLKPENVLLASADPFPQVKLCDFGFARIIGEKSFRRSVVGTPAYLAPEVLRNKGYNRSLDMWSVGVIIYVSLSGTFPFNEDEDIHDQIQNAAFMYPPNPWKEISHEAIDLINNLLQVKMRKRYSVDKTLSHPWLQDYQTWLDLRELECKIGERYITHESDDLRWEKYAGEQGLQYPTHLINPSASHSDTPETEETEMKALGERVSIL

[8] = target: T2, Serine/threonine-protein kinase D1 (Homo sapiens); settings: at 10 µM
[9] = target: T3, Serine/threonine-protein kinase D2 (Homo sapiens) (UniProt Q9BZL6); settings: at 1 µM
T3 sequence (whole entry): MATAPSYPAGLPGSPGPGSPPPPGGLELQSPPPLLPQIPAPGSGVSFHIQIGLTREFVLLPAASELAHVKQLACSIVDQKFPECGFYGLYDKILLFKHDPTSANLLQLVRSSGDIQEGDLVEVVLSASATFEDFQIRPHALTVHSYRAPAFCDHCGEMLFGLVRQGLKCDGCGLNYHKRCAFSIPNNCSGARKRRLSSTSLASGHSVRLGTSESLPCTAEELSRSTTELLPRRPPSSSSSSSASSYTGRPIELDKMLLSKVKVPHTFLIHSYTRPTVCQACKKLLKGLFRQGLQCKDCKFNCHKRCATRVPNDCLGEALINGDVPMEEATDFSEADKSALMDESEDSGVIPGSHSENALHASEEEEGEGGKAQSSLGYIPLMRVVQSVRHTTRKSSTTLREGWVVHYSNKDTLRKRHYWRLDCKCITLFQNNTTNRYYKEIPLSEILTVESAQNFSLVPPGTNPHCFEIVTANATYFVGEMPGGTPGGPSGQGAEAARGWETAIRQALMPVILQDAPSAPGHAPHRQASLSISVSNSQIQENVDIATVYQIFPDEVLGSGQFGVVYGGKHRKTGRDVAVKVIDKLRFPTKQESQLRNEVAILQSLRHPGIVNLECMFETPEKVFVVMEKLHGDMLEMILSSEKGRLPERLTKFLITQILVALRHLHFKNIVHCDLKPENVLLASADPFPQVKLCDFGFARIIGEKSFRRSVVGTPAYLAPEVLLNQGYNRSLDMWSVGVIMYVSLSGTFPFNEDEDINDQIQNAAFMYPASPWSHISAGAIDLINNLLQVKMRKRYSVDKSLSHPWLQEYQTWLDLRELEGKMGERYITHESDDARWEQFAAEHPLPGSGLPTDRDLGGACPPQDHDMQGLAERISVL

[10] = target: T3, Serine/threonine-protein kinase D2 (Homo sapiens); settings: at 10 µM

Chain of Protein kinase C theta type (Homo sapiens) (Q04759 whole entry, looked up): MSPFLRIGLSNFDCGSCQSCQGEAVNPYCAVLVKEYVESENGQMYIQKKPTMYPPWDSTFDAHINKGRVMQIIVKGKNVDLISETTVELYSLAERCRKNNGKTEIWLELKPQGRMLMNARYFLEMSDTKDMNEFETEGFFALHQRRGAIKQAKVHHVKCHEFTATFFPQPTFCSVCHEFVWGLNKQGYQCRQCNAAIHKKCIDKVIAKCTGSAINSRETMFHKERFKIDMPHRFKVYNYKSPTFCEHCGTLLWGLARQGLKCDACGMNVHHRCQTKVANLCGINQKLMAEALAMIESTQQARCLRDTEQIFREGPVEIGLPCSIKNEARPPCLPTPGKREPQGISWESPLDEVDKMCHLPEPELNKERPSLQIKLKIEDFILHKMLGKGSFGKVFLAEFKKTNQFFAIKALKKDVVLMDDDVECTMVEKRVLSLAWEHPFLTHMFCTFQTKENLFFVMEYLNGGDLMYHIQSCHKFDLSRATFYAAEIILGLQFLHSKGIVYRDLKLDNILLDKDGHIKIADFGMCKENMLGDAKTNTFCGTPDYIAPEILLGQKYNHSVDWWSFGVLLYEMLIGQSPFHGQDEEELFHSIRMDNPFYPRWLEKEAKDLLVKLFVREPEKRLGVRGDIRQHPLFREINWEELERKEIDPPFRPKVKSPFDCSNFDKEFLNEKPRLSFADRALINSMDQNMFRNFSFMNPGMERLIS
Chain of Protein kinase C eta type (Homo sapiens) (P24723 whole entry): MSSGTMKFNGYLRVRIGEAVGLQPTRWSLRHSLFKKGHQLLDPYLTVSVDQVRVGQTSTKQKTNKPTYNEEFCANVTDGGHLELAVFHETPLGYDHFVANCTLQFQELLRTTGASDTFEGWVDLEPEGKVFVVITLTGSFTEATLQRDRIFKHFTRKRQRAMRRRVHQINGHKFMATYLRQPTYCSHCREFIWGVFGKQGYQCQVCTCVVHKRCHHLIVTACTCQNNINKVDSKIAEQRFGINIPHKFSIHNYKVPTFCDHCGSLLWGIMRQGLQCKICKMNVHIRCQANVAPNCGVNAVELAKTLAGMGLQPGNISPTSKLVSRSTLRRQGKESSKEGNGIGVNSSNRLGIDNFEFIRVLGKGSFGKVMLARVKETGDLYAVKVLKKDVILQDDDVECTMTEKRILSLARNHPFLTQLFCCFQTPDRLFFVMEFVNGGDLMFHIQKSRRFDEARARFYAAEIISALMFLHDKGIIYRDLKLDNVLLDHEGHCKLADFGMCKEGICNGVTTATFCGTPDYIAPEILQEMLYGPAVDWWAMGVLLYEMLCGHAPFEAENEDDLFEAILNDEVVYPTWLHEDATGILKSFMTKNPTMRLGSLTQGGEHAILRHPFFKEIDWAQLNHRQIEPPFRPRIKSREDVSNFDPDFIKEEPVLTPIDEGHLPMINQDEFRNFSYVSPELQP

Row | SMILES | residual activity [1] | residual activity [2] | residual activity [3] | residual activity [4] | residual activity [5] | residual activity [6] | residual activity [7] | residual activity [8] | residual activity [9] | residual activity [10]
1 | Cc1cncc2cccc(S(=O)(=O)N3CCCN(C(=O)CN)C[C@H]3C)c12 | 27% | 4% | 21% | 3% | 82% (inactive) | 75% | 83% | 71% | – | –
2 | Cc1nc2cc3nc(-c4cccs4)cnc3cc2n1C | 107% | 111% | 110% | 110% | 97% (inactive) | 99% | 94% | 95% | 96% | 105%
3 | CC(=O)c1ccc(N2CCOCC2)cc1O | 92% | 84% | 109% | 102% | 84% (inactive) | 106% | 92% | 95% | 93% | 109%
4 | Oc1ccc(Nc2nc(-c3ccc(Cl)cc3)cs2)cc1 | 78% | 79% | 100% | 114% | 109% (inactive) | 103% | 94% | 100% | 106% | 93%
5 | CC[n+]1c(/C=C/N(C)c2ccccc2)n(-c2ccccc2)c2ccc(-c3nc4ccccc4s3)cc21 | 119% | 88% | 96% | 84% | 93% (inactive) | 88% | 92% | 90% | 95% | 114%
6 | N#C/C(=C(\N)Sc1ccc(N)cc1)c1ccccc1C(F)(F)F | 76% | 83% | 84% | 77% | 106% (inactive) | 108% | 82% | 68% | 109% | 100%
7 | c1ccc(-c2n[nH]cc2-c2ccnc3ccccc23)nc1 | 92% | 77% | 97% | 86% | 81% (inactive) | 91% | 65% | 22% | 101% | 66%
8 | Cc1ccc(S(=O)(=O)/C=C/C#N)cc1 | 80% | 90% | 97% | 77% | 109% (inactive) | 100% | 98% | 84% | 108% | 102%
9 | Nc1ccc2ncnc(NCCc3ccc(Oc4ccccc4)cc3)c2c1 | 102% | 90% | 108% | 105% | 113% (inactive) | 111% | 91% | 82% | 107% | 102%
10 | O=c1c2ccccc2[nH]c(=S)n1CCN1CCC(=C(c2ccc(F)cc2)c2ccc(F)cc2)CC1 | 106% | 83% | 110% | 109% | 109% (inactive) | 81% | 113% | 84% | 100% | –
11 | CC(C)n1cnc2/c(=N/c3cccc(Cl)c3)nc(NCCO)[nH]c21 | 87% | 75% | 69% | 35% | 110% (inactive) | 103% | 77% | 57% | 96% | 93%
12 | O=C1NC(=O)/C(=C\c2ccc3nccnc3c2)S1 | 103% | 78% | 102% | 81% | 89% (inactive) | 88% | 103% | 88% | 108% | 96%
13 | O=C1c2ccccc2-[n+]2ccc3c([nH]c4ccccc43)c21 | 72% | 80% | 93% | 99% | 100% (inactive) | 105% | 83% | 71% | 101% | 100%
14 | CCN(CC)CCCCN1c2ccccc2Oc2ccc(Cl)cc21 | 118% | 98% | 123% | 90% | 94% (inactive) | 89% | 92% | 95% | 97% | 109%
15 | Ic1cccc(CSc2nnc(-c3ccncc3)o2)c1 | 59% | 62% | 68% | 58% | 109% (inactive) | 107% | 72% | 71% | 97% | 98%
16 | CC(C)n1cnc2c(NCc3ccccc3)nc(NCCCO)nc21 | 88% | 81% | 91% | 94% | 109% (inactive) | 105% | 91% | 72% | 103% | 96%
